Drawing on PubChem BioAssay AID504452 (The Scripps Research Institute Molecular Screening Center, 2011), this text covers activation (% of full agonist control) and activation (% of partial agonist control) for 36 compounds.

This experiment concerns the target Peroxisome proliferator-activated receptor gamma (Homo sapiens) (UniProt P37231). Briefly: PPARg partial agonist activation, primary screen, cell-based, luciferase reporter, luminescence (AID 504452).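 Also: Cos-1 cells carrying PPARgamma and a response element luciferase reporter.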 The conditions noted are these: at 5 µM, stronger effect = higher value; activation (% of full agonist control): measured here: relative to full agonist control. Background: In a reporter assay the amount or activity of a reporter protein is the signal.

Each structure is given as a SMILES string. The source made the active and inactive calls. Rule as the data show it: active = activation above about 85%; inactive = the rest.

Peroxisome proliferator-activated receptor gamma (Homo sapiens), sequence (P37231 whole entry, looked up): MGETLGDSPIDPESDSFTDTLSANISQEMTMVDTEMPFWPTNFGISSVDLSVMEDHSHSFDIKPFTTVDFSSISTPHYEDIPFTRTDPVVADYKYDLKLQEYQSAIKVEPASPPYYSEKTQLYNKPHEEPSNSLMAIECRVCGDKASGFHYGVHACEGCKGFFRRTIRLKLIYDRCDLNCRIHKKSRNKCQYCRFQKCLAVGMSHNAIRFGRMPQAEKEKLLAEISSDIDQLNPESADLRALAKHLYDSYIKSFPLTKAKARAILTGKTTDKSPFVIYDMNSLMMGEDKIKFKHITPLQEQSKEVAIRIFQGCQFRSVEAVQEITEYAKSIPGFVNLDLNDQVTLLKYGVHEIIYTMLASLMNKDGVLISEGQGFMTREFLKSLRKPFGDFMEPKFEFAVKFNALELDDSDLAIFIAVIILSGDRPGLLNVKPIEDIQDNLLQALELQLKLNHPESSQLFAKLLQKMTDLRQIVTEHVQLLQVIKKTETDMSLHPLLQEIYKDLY

With `COc1cccc(C2/C(=C(/O)c3ccccc3)C(=O)C(=O)N2Cc2ccco2)c1` (configuration not stated), the activation (% of full agonist control) was 35.3% and the activation (% of partial agonist control) was 78.2% (inactive).

For the compound `COc1ccc(C2CC(=O)N3CN(c4ccccc4F)CSC3=C2C#N)cc1OC` (configuration not stated), the activation (% of full agonist control) was 29.2% and the activation (% of partial agonist control) was 64.7% (inactive).

With `CC(=O)N1N=C(c2ccccc2)CC1c1cn(Cc2ccccc2)c2ccccc12` (configuration not stated), the activation (% of full agonist control) amounted to 44.7% and the activation (% of partial agonist control) is 99% (active).

For the compound `O=C(COc1cc(F)ccc1[N+](=O)[O-])N1N=C(c2cccs2)CC1c1ccco1` (configuration not stated), the activation (% of full agonist control) was 35.6% and the activation (% of partial agonist control) was 78.9% (inactive).

On to `Cc1cccc(NC(=O)CSc2nc(=O)n(CCN3CCOCC3)c3c2CCCC3)c1C`, for which the activation (% of full agonist control) was determined as 33.1% and the activation (% of partial agonist control) is 73.2% (inactive).

As to `O=C1C(=O)N(Cc2cccnc2)C(c2cccc(F)c2)/C1=C(/O)c1ccc2c(c1)OCO2` (configuration not stated), the activation (% of full agonist control) amounted to 35.2% and the activation (% of partial agonist control) was 77.9% (inactive).

For the compound `Cc1cccc(NC(=O)CN2C(=O)/C(=C3\SC(=S)N(CC4CCCO4)C3=O)c3ccccc32)c1` (configuration not stated), the activation (% of full agonist control) is 43.3% and the activation (% of partial agonist control) was 95.8% (active).

Regarding `CCC(=O)c1ccc(OCC(=O)OC(C)C(=O)Nc2c(C)n(C)n(-c3ccccc3)c2=O)cc1` (configuration not stated), the activation (% of full agonist control) was found to be 40.4% and the activation (% of partial agonist control) is 89.5% (active).

In the case of `Cc1cccc(Cn2cc3c(=O)n(Cc4cccc(F)c4)nc-3c3ccccc32)c1`, the activation (% of full agonist control) was 38% and the activation (% of partial agonist control) was 84.2% (inactive).

Turning to `CCOc1cc(N2CCOCC2)c(OCC)cc1NC(=O)c1ccc2ccccc2n1`, the activation (% of full agonist control) worked out at 46.5% and the activation (% of partial agonist control) was 103% (active).

Turning to `COc1cccc(NC(=O)c2ccc3c(c2)N(CC(=O)N2CCOCC2)C(=O)C(C)(C)O3)c1`, the activation (% of full agonist control) is 32.5% and the activation (% of partial agonist control) is 71.9% (inactive).

Take `O=C(NCc1ccccc1F)C(=O)NCC1CCCN1S(=O)(=O)c1ccccc1` (configuration not stated): the activation (% of full agonist control) worked out at 16.1% and the activation (% of partial agonist control) is 35.6% (inactive).

Take `Cc1ccc2nc(N3C(=O)C(O)=C(C(=O)c4ccco4)C3c3ccc(O)cc3)sc2c1` (configuration not stated): the activation (% of full agonist control) was found to be 40.9% and the activation (% of partial agonist control) was 90.5% (active).

As for `Cc1[nH][nH]c(=O)c1C(c1c(C)[nH][nH]c1=O)c1cn(Cc2ccc(Cl)c(Cl)c2)c2ccccc12`, the activation (% of full agonist control) was 35.5% and the activation (% of partial agonist control) was 78.5% (inactive).

As to `O=C(C1=C(O)C(=O)N(c2nc3ccc(Cl)cc3s2)C1c1ccco1)c1ccco1` (configuration not stated), the activation (% of full agonist control) came to 42.1% and the activation (% of partial agonist control) was 93.2% (active).

As to `CCN(C(=O)CSc1nnc(-c2ccc(F)cc2)c2ccccc12)C1CCS(=O)(=O)C1` (configuration not stated), the activation (% of full agonist control) was found to be 34.5% and the activation (% of partial agonist control) is 76.4% (inactive).

Take `Cc1ccc(OCC(=O)Nc2ccc(N3CCN(C(=O)c4ccco4)CC3)cc2)cc1`: the activation (% of full agonist control) came out at 31.4% and the activation (% of partial agonist control) was 69.5% (inactive).

`COC(=O)c1cc(C(=O)N2CCN(c3cccc(Cl)c3)CC2)cc([N+](=O)[O-])c1`: the activation (% of full agonist control) came to 27% and the activation (% of partial agonist control) was 59.7% (inactive).

On to `COc1ccc(-c2ccc(CCC(=O)O)n2CC(=O)Nc2ccccc2C)cc1`, for which the activation (% of full agonist control) was 35.1% and the activation (% of partial agonist control) was 77.7% (inactive).

Regarding `CCOC(=O)c1c(C)[nH]c(C(=O)Cn2c(=O)c3c(ncn3CC)n(Cc3ccccc3)c2=O)c1C`, the activation (% of full agonist control) came to 29.8% and the activation (% of partial agonist control) was 66% (inactive).

Take `CC(OC(=O)CNC(=O)c1ccc(F)cc1)C(=O)Nc1ccc(S(=O)(=O)N2CCOCC2)cc1` (configuration not stated): the activation (% of full agonist control) is 34.9% and the activation (% of partial agonist control) is 77.2% (inactive).

Regarding `O=C(COc1coc(CN2CCc3ccccc3C2)cc1=O)Nc1cccc(Cl)c1`, the activation (% of full agonist control) worked out at 29.2% and the activation (% of partial agonist control) is 64.6% (inactive).

Regarding `O=C(C1=C(O)C(=O)N(CCN2CCOCC2)C1c1ccc(Cl)cc1)c1cc2ccccc2o1` (configuration not stated), the activation (% of full agonist control) was 37.3% and the activation (% of partial agonist control) was 82.6% (inactive).

As for `COc1ccc2c(c1)c(=O)c(C(=O)c1ccc(F)cc1)cn2CC(=O)Nc1ccc(F)cc1`, the activation (% of full agonist control) came to 48.8% and the activation (% of partial agonist control) is 108% (active).

For `Cc1cccn2c(CN3CCNC(=O)CC3)c(C(=O)N(C)CCc3ccccc3)nc12`, the activation (% of full agonist control) is 36.3% and the activation (% of partial agonist control) is 80.3% (inactive).

As to `CC(Oc1ccc(F)cc1)C(=O)Nc1ccc(N2CCOCC2)cc1N1CCOCC1` (configuration not stated), the activation (% of full agonist control) stood at 31.2% and the activation (% of partial agonist control) is 69.2% (inactive).

On to `O=C(c1ccccc1)c1ccc(NCCCn2ccnc2)c([N+](=O)[O-])c1`, for which the activation (% of full agonist control) was 26.9% and the activation (% of partial agonist control) was 59.6% (inactive).

With `Cc1ccc(-n2ncc3c(=O)[nH]c(SCC(=O)N4CCCc5ccccc54)nc32)cc1`, the activation (% of full agonist control) was 36.4% and the activation (% of partial agonist control) is 80.5% (inactive).

With `CC(Oc1ccc(F)cc1)C(=O)Nc1cc(S(=O)(=O)N2CCCCC2)ccc1N1CCOCC1` (configuration not stated), the activation (% of full agonist control) came to 31.1% and the activation (% of partial agonist control) is 68.8% (inactive).

On to `CC(C)C[C@H](NC(=O)N1CC(=O)Nc2ccccc21)C(=O)N[C@@H](Cc1c[nH]c2ccccc12)C(=O)O`, for which the activation (% of full agonist control) worked out at 31.3% and the activation (% of partial agonist control) was 69.4% (inactive).

For the compound `CN(C)c1ccc(C(CNS(=O)(=O)c2cccc([N+](=O)[O-])c2)N2CCOCC2)cc1` (configuration not stated), the activation (% of full agonist control) amounted to 31.9% and the activation (% of partial agonist control) is 70.6% (inactive).

Take `O=C(NC(Cc1ccccc1)C(=O)O)/C(=C/c1ccc([N+](=O)[O-])cc1)NC(=O)c1ccco1` (configuration not stated): the activation (% of full agonist control) turned out to be 35.3% and the activation (% of partial agonist control) is 78.1% (inactive).

Turning to `O=c1c2cn(Cc3ccc(F)cc3)c3ccccc3c-2nn1Cc1ccc(F)cc1`, the activation (% of full agonist control) worked out at 40.3% and the activation (% of partial agonist control) was 89.3% (active).

For `O=C(CCCCCNC(=O)N1CCn2c1nc1ccccc12)N[C@H](Cc1ccccc1)C(=O)O`, the activation (% of full agonist control) was 27.3% and the activation (% of partial agonist control) is 60.5% (inactive).

Turning to `COc1ccc(NC(=O)CC2C(=O)Nc3ccccc3N2CC(=O)N2CCCC2)cc1` (configuration not stated), the activation (% of full agonist control) turned out to be 30.4% and the activation (% of partial agonist control) is 67.3% (inactive).

Turning to `O=C(c1cc(-c2ccco2)nc2ccccc12)N1CCCC(C(F)(F)F)C1` (configuration not stated), the activation (% of full agonist control) turned out to be 27.6% and the activation (% of partial agonist control) was 61% (inactive).
